Bioassay records deposited in PubChem BioAssay by several laboratories.
Many of the other results were omitted from the sample, so hits are more common in it than they were.
GluA2 TARP mod: modulates AMPAR-stargazin complexes. O88602+P19491. HEK293 GluA2+stargazin, membrane potential dye (FDSS), glutamate EC50; hits were called plate by plate, in both directions. calls only at 30 µM. 40,000 tested, 3.5% active;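 active = any of four per-well response measures lying three or more SD from its plate-wide compound average, in either direction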
Target sequence (O88602 whole entry, looked up): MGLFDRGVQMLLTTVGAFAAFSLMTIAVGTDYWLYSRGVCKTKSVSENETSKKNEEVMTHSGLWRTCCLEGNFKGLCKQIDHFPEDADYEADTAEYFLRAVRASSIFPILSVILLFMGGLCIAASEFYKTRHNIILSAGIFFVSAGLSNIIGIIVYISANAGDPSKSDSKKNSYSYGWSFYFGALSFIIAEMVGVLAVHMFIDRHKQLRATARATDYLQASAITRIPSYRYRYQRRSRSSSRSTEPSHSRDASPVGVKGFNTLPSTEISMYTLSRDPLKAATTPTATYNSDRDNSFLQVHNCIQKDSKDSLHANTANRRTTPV
Target sequence (P19491 whole entry, looked up): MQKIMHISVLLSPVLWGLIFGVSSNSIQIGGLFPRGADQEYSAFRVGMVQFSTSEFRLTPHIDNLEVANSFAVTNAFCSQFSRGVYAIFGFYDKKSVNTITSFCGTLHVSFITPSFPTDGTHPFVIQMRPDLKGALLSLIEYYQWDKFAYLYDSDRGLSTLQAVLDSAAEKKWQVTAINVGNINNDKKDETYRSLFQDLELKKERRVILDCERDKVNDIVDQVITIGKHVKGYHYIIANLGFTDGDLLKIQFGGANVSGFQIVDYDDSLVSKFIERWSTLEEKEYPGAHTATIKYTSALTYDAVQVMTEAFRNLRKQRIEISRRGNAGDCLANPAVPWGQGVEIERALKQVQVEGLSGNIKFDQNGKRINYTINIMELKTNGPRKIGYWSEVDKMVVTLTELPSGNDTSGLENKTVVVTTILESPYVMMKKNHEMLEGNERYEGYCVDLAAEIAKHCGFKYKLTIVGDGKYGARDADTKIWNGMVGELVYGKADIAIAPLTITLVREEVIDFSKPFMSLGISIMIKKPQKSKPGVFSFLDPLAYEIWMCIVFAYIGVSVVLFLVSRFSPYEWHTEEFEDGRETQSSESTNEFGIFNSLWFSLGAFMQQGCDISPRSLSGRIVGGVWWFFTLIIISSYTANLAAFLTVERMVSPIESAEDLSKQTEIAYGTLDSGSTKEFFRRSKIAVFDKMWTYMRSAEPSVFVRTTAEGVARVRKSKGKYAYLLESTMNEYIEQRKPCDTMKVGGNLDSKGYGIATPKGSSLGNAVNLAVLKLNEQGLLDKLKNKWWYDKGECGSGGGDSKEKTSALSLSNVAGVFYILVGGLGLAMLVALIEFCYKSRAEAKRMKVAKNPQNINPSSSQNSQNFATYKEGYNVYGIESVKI
GIRK2 act: Activators of human GIRK2-containing channels | 34,000 tested, under 10 active | activation (% efficacy), % for hits at 37.5 µM | P48051 | HEK293 GIRK2/NPY4 cells, thallium flux fluorescence;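 active = primary screen hit, no activity in plain HEK293 cells, and in GIRK2-only cells above 5% efficacy rising with concentration; inactive = the rest, including fluorescent compounds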;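 also: efficacy is normalized control-subtracted fluorescence 15 s after thallium addition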
Large screens that a line does not name were inactive.

O=C(CSc1nc(-c2ccccc2)[nH]c1S(=O)(=O)c1ccccc1)NC1CCCC1	none
Cc1ccc(CSc2nc(CC(=O)Nc3nc(-c4cccnc4)cs3)cs2)cc1	none
Cc1cnn(C)c1C(=O)Nc1c2c(nn1-c1nc3ccccc3s1)CCC2	none
COc1cc(C)c(Cl)cc1S(=O)(=O)NC(C)(C)C	none (no result: GIRK2 act)
O=C(NCc1ccccc1)C(=O)NCC1CCN(Cc2ccco2)CC1	none
COc1cccc(/C=C2/SC(=S)N(c3ccc4c(c3)OCO4)C2=O)c1OC	GluA2 TARP mod active (no result: GIRK2 act)
Cc1cc(-c2nnc(NC(=O)/C=C/c3ccccc3)o2)nn1C	none
O=C(Nc1c2c(nn1-c1ccc(Cl)cc1)CSC2)C(=O)N1CCCC1	none
Cc1ccc(N2CCN(S(=O)(=O)c3ccc(C)c(C)c3C)CC2)c(C)c1	none (no result: GIRK2 act)
CCN1C(=O)CCc2cc(NC(=O)NC(c3ccccc3)c3ccccc3)ccc21	none
COC(=O)Nc1ccc(S(=O)(=O)N2CCCC(C(=O)Nc3cccc(C(F)(F)F)c3)C2)cc1 (centres undefined)	none (no result: GIRK2 act)
Cc1ccccc1-c1ccc(N2CCN(C(=O)Cc3cccs3)CC2)nn1	none
CC(C)CCN1C(=O)C(C)(C)COc2ccc(NC(=O)COc3ccc(F)cc3)cc21	GluA2 TARP mod active (no result: GIRK2 act)
CCCN(CCC)C(=O)Cn1c(C2CC(=O)N(Cc3ccc(F)cc3)C2)nc2ccccc21 (centres undefined)	none
Cc1cc(C(=O)N2CCN(Cc3nnnn3-c3ccc(F)c(F)c3)CC2)no1	none
COc1ccc(-n2c(C)cn3c4c(=O)n(CCN5CCCCC5)c(=O)n(C)c4nc23)cc1	none (no result: GIRK2 act)
COc1ccccc1-c1c(C)oc2cc(OC(=O)N3CCOCC3)ccc2c1=O	none (no result: GIRK2 act)
O=C(CC1CCCCN1S(=O)(=O)c1ccccc1)NCCC1=CCCCC1 (centres undefined)	GluA2 TARP mod active
C=CCn1c(=O)c2c(nc3n(-c4cc(OC)ccc4OC)c(-c4ccccc4)cn23)n(C)c1=O	none
CC(C)S(=O)(=O)c1ccc(C(=O)Nc2c(C(N)=O)oc3ccccc23)cc1	none
COc1cc(NCCNC(=O)Nc2ccc(C)c(F)c2)nc(OC)n1	none
CCn1c(SCC(=O)N2CCN(C(c3ccccc3)c3ccccc3)CC2)nc2ccccc2c1=O	GluA2 TARP mod active (no result: GIRK2 act)
COc1ccc(CNC(=O)Cn2nc3c(c2NC(=O)c2ccc(C)c(C)c2)CSC3)cc1	none
Cc1onc(-c2ccccc2Cl)c1C(=O)N1CCN(Cc2nnnn2-c2ccc(F)c(F)c2)CC1	GluA2 TARP mod active
CCOc1ccc(OCCNC(=O)c2ccc([N+](=O)[O-])cc2)cc1	GluA2 TARP mod active
O=C(CCCc1ccccc1)N1CCOC(c2ccc(C(F)(F)F)cc2)C1 (centres undefined)	none (no result: GluA2 TARP mod)
O=C1S/C(=C\c2ccc([N+](=O)[O-])cc2)C(=O)N1c1ccc(F)cc1	none
COc1ccc(F)cc1S(=O)(=O)Nc1cccc(-c2ccc(=O)n(C)n2)c1	GluA2 TARP mod active
Cc1ccc2nc(NC(=O)CSc3nnc(Cc4c(C)[nH]c(=O)[nH]c4=O)o3)sc2c1	none
COCCn1c(=O)c2c(nc3n2CC(C)CN3c2cccc(OC)c2)n(C)c1=O (centres undefined)	none (no result: GIRK2 act)
O=C(CC1CCCCN1S(=O)(=O)c1ccccc1)NC1CCCCCC1 (centres undefined)	GluA2 TARP mod active (no result: GIRK2 act)
CCC(=O)Nc1sc(SCC(=O)NC2CC2)nc1-c1ccccc1	none
COC(=O)c1ccc(S(=O)(=O)NCCN2CCC(c3cccs3)CC2)cc1	none
CCC(=O)Nc1ccc(SCC(=O)Nc2ccc(OC)c(OC)c2)nn1	none (no result: GluA2 TARP mod)
COc1ccc(-n2nnc(C(=O)OCc3cccc(OC)c3)c2C)cc1	none (no result: GIRK2 act)
CC(O)CNC(=O)C(=O)Nc1ccc([N+](=O)[O-])cc1 (centres undefined)	GluA2 TARP mod active (no result: GIRK2 act)
CCCn1c(C2CC(=O)N(C(C)(C)C)C2)nc2ccccc21 (centres undefined)	none (no result: GIRK2 act)
CCOC(=O)N1CCc2c(sc(NC(=O)c3ccn(C)n3)c2C(=O)OC)C1	GluA2 TARP mod active
CCCc1cc(=O)n2[nH]cc(-c3ccccc3)c2n1	none
CC1CCCCN1C(=O)CSc1nc(-c2ccccc2)[nH]c1S(=O)(=O)c1ccccc1 (centres undefined)	GluA2 TARP mod active
COc1ccc(Cl)cc1NC(=O)C(=O)NCC(c1cccs1)N(C)C (centres undefined)	GluA2 TARP mod active
COc1ccc(-c2nnc(NC(=O)c3ccc(F)cc3)o2)cc1OC	none
Cc1nn2c(N3CCN(c4ccccn4)CC3)cc(C(C)C)nc2c1-c1ccccc1	none
CCOCC(=O)Nn1cnc2c(cnn2C(C)(C)C)c1=O	GluA2 TARP mod active (no result: GIRK2 act)
COc1ccc(-c2csc(NC(=O)c3ccc(SC(C)C)cc3)n2)c(OC)c1	GluA2 TARP mod active (no result: GIRK2 act)
O=C(c1nc2ccccc2s1)N1CCC(c2ccsc2)CC1	none
Cc1ccc(NC(=O)c2c(F)cccc2F)cc1N1CCCCC1=O	none
CC(=O)c1sc2nc(-c3ccco3)c3c(c2c1N)CCCC3	GluA2 TARP mod active (no result: GIRK2 act)
CCOC(=O)CC(=O)CSc1cc(C)c(C#N)c2nc3ccccc3n12	none
CCOC(=O)c1c(SCC(=O)NCCc2ccccc2)nc(=O)[nH]c1C	none
COC(=O)c1ccc2c(c1)C1CC(C)(O2)N(c2cccc(C)c2)C(=S)N1 (centres undefined)	none (no result: GIRK2 act)
CCOC(=O)c1ccc(NC(=O)c2ccn(C)n2)cc1	none
O=C(Nc1nnc(Cc2cccs2)o1)c1cc2ccccc2oc1=O	GluA2 TARP mod active
CCCOc1ccc(S(=O)(=O)N2CCCC2)cc1C	none (no result: GIRK2 act)
O=C1CCCN1c1ccc(NS(=O)(=O)c2cccc([N+](=O)[O-])c2)cc1	none
O=S(=O)(c1cccs1)N1CCN(c2ccc(N3CCCC3)nn2)CC1	GluA2 TARP mod active
COC(=O)C(C)n1c(C)c(C)n2c3c(=O)n(C)c(=O)n(C)c3nc12 (centres undefined)	GluA2 TARP mod active
CC(C)NC(=O)CSc1nnc2n(Cc3ccccc3)c(=O)c3ccc(C(=O)NC(C)C)cc3n12	GluA2 TARP mod active
CCN(CC)C(=O)Oc1ccc2c(=O)c(-c3ccccc3)c(C)oc2c1	none (no result: GIRK2 act)
Cc1cc(=O)[nH]c(SCC(=O)N2CCN(C(c3ccccc3)c3ccccc3)CC2)n1	none (no result: GIRK2 act)
Cc1ccsc1C(O)CNC(=O)C(c1ccccc1)c1ccccc1 (centres undefined)	GluA2 TARP mod active
O=C(Nc1ccc(S(=O)(=O)Nc2nccs2)cc1)c1nc(-c2cnccn2)no1	GluA2 TARP mod active
COc1cc(/C=C2\Oc3cc(OC(C)=O)ccc3C2=O)cc(OC)c1OC	none (no result: GIRK2 act)
COc1ccc(NC(=O)Cn2c(C)cc(C)c(-c3nc(-c4ccc(Cl)cc4)no3)c2=O)cc1	none (no result: GIRK2 act)
CS(=O)(=O)N1CCCCC1C(=O)N(CC1CCCO1)c1nc2c(F)cccc2s1 (centres undefined)	none
CSc1ccccc1NC(=O)c1cc2n(n1)C(C(F)(F)F)CC(c1ccco1)N2 (centres undefined)	none (no result: GIRK2 act)
COc1ccc(NC(=O)Nc2ccc3c(c2)N(S(=O)(=O)c2ccccc2)CCC3)cc1	none (no result: GIRK2 act)
Cc1cc(NC(=O)c2ccc3c(c2)OCO3)c2ccccc2n1	none (no result: GIRK2 act)
CSc1ccccc1CN1CCC(CNC(=O)/C=C/c2ccc3c(c2)OCO3)CC1	none
CCOC(=O)N1CCC(NC(=O)C2CCN(c3cc(Sc4cc(C)ccc4C)ncn3)CC2)CC1	GluA2 TARP mod active
O=C(Nn1cnc2c(cnn2-c2ccccc2)c1=O)c1ccc2c(c1)OCO2	none (no result: GIRK2 act)
COc1ccccc1NC(=O)CSc1nc(-c2ccccc2)[nH]c1S(=O)(=O)c1ccccc1	GluA2 TARP mod active
COC(=O)Cc1c(C)c2ccc(OCC(=O)c3ccc(F)cc3)cc2oc1=O	GluA2 TARP mod active (no result: GIRK2 act)
CCCCCCCCn1c(C)c(C)n2c3c(=O)n(C)c(=O)n(C)c3nc12	none
Cc1cc(C(=O)NCCn2nc(-c3ccccc3)n(C)c2=O)c(C)o1	none
